Assay [1] in a line: qHTS assay to identify small molecule agonists of the hypoxia (HIF-1) signaling pathway - cell viability counter screen (AID 1224844; calls by dose curve; further: nearly all actives have a fitted effect of over 50% in size). In short, it runs like this:
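In this counter screen, HRE-bla ME-180 cell viability after 17 hrs of compound exposure at 37C was read by CellTiter-Glo luminescence, multiplexed with the beta-lactamase reporter measurement.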
For orientation: qHTS replaces the single test concentration by a dilution series.

Assay [2] is described as follows: qHTS assay to identify small molecule agonists of H2AX - cell viability counter screen (AID 1224847; calls by dose curve; further: nearly all actives have a fitted effect of over 30% in size; further: potency means the concentration at half of the fitted maximal effect; on activity change, negative = cytotoxicity: top concentration of the series differs between compounds). In short, it runs like this:
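Cells plated first: CHO-K1, 1000 per well in 10% FBS medium, incubated overnight at 37C. Then 15-point compound titration added (final DMSO 0.76%) for 3 hr. Finally CellTiter-Glo added and luminescence read.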

Assay [3] can be described thus: qHTS assay to identify small molecule agonists of the estrogen related receptor (ERR) signaling pathway from Tox21 library (AID 1224849; calls by dose curve; further: nearly all actives have a fitted effect of over 15% in size). Particulars: ERR reporter cell line, ONE-Glo luciferase, 18 h; at 92.4 µM (top of the series) unless noted. In short, it runs like this:
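Luciferase activity in ERR pathway reporter cells served as the agonist readout; exposure lasted 18 h at 37 C, with ONE-Glo detection after 30 min at room temperature.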

The nature of assay [4]: qHTS RealTime-Glo MT Cell Viability Assay in HepG2 cells - 24 hour (AID 1224867). Further: nearly all actives have a fitted effect of over 50% in size. Further: potency means the concentration at half of the fitted maximal effect. In short, it runs like this:
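HepG2 cells (600/well) were dispensed with RealTime-Glo reagents, incubated 5 h at 37 °C, then treated with compounds in DMSO for up to 40 h. Nonlytic NanoLuc luminescence reflecting viable cells was read at each stated time point.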

A short description of assay [5]: qHTS RealTime-Glo MT Cell Viability Assay in HEK293 cells - 32 hour (AID 1224868). Further: nearly all actives have a fitted effect of over 50% in size. Further: potency means the concentration at half of the fitted maximal effect. On activity change, negative = cytotoxic: top concentration of the series differs between compounds. In short, it runs like this:
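HEK293 cells seeded with NanoLuc/prosubstrate reagent, rested 5 h at 37 C, then dosed and kept at 37 C up to 40 h. Nonlytic real-time luminescence from viable cells read at 0, 8, 16, 24, 32 and 40 h.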

A short description of assay [6]: A CellTox Green Cytotoxicity Assay to monitor cytotoxicity in HEK293 cells - 0 hour (AID 1224869). Further: nearly all actives have a fitted effect of over 50% in size. Further: potency means the concentration at half of the fitted maximal effect. In short, it runs like this:
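Real-time, in one plate: 600 HEK293 cells/well with dead-cell DNA dye, pinned compound after 5 h, 37 C incubation over 40 h; viable cells give no appreciable fluorescence.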

Assay [7] in a line: qHTS RealTime-Glo MT Cell Viability Assay in HepG2 cells - 40 hour (AID 1224870). Further: nearly all actives have a fitted effect of over 50% in size. Further: potency means the concentration at half of the fitted maximal effect. In short, it runs like this:
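HepG2 cells (600/well) mixed with RealTime-Glo MT reagent, settled 5 h at 37 C/5% CO2 before compound addition. Nonlytic NanoLuc luminescence from viable-cell prosubstrate reduction read repeatedly during 40 h treatment at 37 C.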

Assay [8] is described as follows: qHTS assay to identify small molecule agonists of the hypoxia (HIF-1) signaling pathway (AID 1224846; active means well fitted activation curve with a large enough effect in the signal ratio in the repeat runs, not every such curve was filed as active; the % refers to the signal ratio). In short, it runs like this: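 ME-180 HRE-bla reporter cells; compounds in DMSO, 17 h at 37C; read-out beta-lactamase via CCF4-AM FRET.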
Assay [9] in a line: qHTS assay to identify small molecule antagonists of the estrogen related receptor (ERR) signaling pathway from Tox21 library (AID 1224848). Further: nearly all actives have a fitted effect of over 50% in size. Further: potency means the concentration at half of the fitted maximal effect. In short, it runs like this: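 Compounds dissolved in DMSO are pin-transferred onto ERR reporter cells (2,000 per well) that have settled for 6 h at 37 C. Plates then incubate 18 h at 37 C before ONE-Glo luciferase reagent and a luminescence read 30 min later.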

Assay [10] in a line: qHTS assay to identify small molecule agonists of H2AX (AID 1224845; active means well fitted activation curve with a large enough effect in the signal ratio in the repeat runs, not every such curve was filed as active; the % refers to the signal ratio; further: potency means the concentration at half of the fitted maximal effect). A digest of the protocol:
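Wild-type CHO-K1 cells, plated overnight, exposed 3hr at 37C to 15 concentrations (0.76% DMSO final). Lysed, then HTRF anti-pH2AX (S139) cryptate and anti-H2AX-d2 antibodies, 24 hr room temperature; 665/620 nm emission read.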

Each structure is given as a SMILES string. Several values for one entry are separate records, joined by “and”; a condition that tells them apart may be missing. Equal entries are not always repeated. A number with no mark means an inactive call. Results filed as inconclusive are left out. Activity calls are given as the source filed them. Unless noted, the call rests on the fitted dose curve; in most records, active means well fitted curve in the direction sought with a large enough effect in the repeat runs; inconclusive means weak or mixed curves; inactive means no such curve, though single readings can be large; an effect the other way counts as inactive or inconclusive.
On the % scale 0 is the no-effect control and ±100 the full control effect.

With `Nc1cc(C(=O)O)c(O)c(S(=O)(=O)O)c1`, the Potency result in assay [1], in assay [2], in assay [4], in assay [5], in assay [6] and in [7] was “inactive” each time. Moreover, the activity change, positive = activation in assay [3] is 7.51%.
As to `CC(C)CC(=O)C1C(=O)c2ccccc2C1=O`, the Potency result in [1], in assay [8], in assay [4], in assay [5], in assay [6] and in assay [7] was “inactive” in each case. Further, the Potency in [9] is 30.6 µM (active). Besides, the activity change, positive = activation in assay [3] is -53.7%.
With `Cn1c(=O)cc(Oc2ccc(F)cc2F)c2cnc(NCC(C)(C)O)nc21`, the Potency entry in [1], in assay [8], in assay [4], in assay [6] and in assay [7] was “inactive” each time. For the same molecule, in assay [9], the Potency was 30.6 µM (active). The activity change, positive = activation in [3] was -55.2%.
`Cc1ccc(C(=O)Oc2ccc(C(O)CNC(C)(C)C)cc2OC(=O)c2ccc(C)cc2)cc1` (centres undefined): the Potency result in assay [1], in assay [8] and in [6] was “inactive” throughout. Also, the Potency in [4] is 21.3 µM (active); in assay [7], 23.9 µM (active).
Turning to `CN(C)C(=O)NC1(c2ccccc2)CCN(CC[C@@]2(c3ccc(F)c(F)c3)CN(C(=O)c3ccccc3)CCO2)CC1`, the Potency entry in assay [1], in assay [2], in assay [4], in assay [6] and in assay [7] was “inactive” in each case. For the same molecule, the activity change, positive = activation in assay [3] was -22.6%.
In the case of `CCC(C)c1cc(C(C)(C)C)c(O)c(C(C)(C)C)c1` (centres undefined), the Potency result in assay [1], in [8], in assay [2], in [4], in assay [5] and in assay [6] was “inactive” each time. The Potency entry in assay [7] is “inactive”.
For `CCOc1ccc(N=Nc2ccc(/C=C/c3ccc(N=Nc4ccc(OCC)cc4)cc3S(=O)(=O)O)c(S(=O)(=O)O)c2)cc1`, the Potency result in assay [1], in assay [8], in assay [2], in [5], in assay [6] and in [7] was “inactive” each time.
For the molecule `OC(CN1CCC(Cc2ccc(F)cc2)CC1)c1ccc(Cl)cc1` (centres undefined), the Potency entry in [1], in assay [8] and in [6] was “inactive” each time. The Potency in assay [5] was 10.7 µM (active).
Consider `Clc1ccc(Cn2c(CN3CCCC3)nc3ccccc32)cc1`, for which the Potency entry in assay [1], in assay [2], in [4], in assay [6] and in assay [7] was “inactive” in each case.
Regarding `C/C=C/C(=O)CC`, the results for the activity change, negative = cytotoxicity in assay [1], in assay [2] and in assay [4] were -6.33% [at 15.8 µM], 0.284% [at 31.6 µM] and 0.602% [at 15.8 µM], respectively. In addition, the activity change, negative = cytotoxic was 1.19% [at 15.8 µM] in [5] and 1.82% [at 15.8 µM] in assay [7]. In addition, the cytotoxicity in assay [6] is 1.29% [at 15.8 µM].
For the molecule `O=S(=O)(Oc1ccc(Cl)cc1)c1ccccc1`, the Potency entry in assay [1], in [8], in assay [4], in [6] and in [7] was “inactive” each time. The activity change, positive = activation in [3] was -14.7%.
For `O=C(O)C1(C(=O)Nc2ccc(Cl)cc2Cl)CC1`, the Potency result in assay [1], in assay [8], in assay [4], in assay [5], in [6] and in assay [7] was “inactive” in each case.
For the molecule `COc1ccc(-c2nc3ccc(C4=NNC(=O)CC4C)cc3[nH]2)cc1` (centres undefined), the Potency entry in [1], in assay [8], in assay [9], in assay [4], in [6] and in [7] was “inactive” throughout. The Potency in assay [5] was 8.49 µM (active).
With `CCOC(=O)C(O)c1ccccc1` (centres undefined), the Potency entry in [1], in assay [8], in assay [4], in [5], in assay [6] and in assay [7] was “inactive” throughout. In addition, the activity change, positive = activation in [3] is 3.78% [at 42.5 µM].
For the molecule `Cc1cccc(C)c1OCC(=O)N[C@@H](Cc1ccccc1)[C@@H](O)C[C@H](Cc1ccccc1)NC(=O)[C@H](C(C)C)N1CCCNC1=O`, the Potency result in [8], in [4], in assay [6] and in assay [7] was “inactive” in each case. The activity change, positive = activation in assay [3] was -59.8% [at 42.5 µM]. In assay [5], the Potency was 23.9 µM (active).
Take `CNCCCN1c2ccccc2CCc2ccccc21`: the Potency entry in assay [10], in [2] and in assay [6] was “inactive” each time.
Consider `O=C(Cl)c1cc(C(=O)Cl)cc(C(=O)Cl)c1`, for which, in assay [5], the Potency is 49 µM (active). Moreover, the Potency result in assay [6] was “inactive”.
As for `CCN(CC)c1ccc2c(-c3ccccc3C(=O)O)c3ccc(=[N+](CC)CC)cc-3oc2c1`, the Potency result in assay [8] was “inactive”. The Potency in [2] was 40.1 µM (active); in assay [9], 27.3 µM (active); in assay [5] it was 21.9 µM (active); in [6], 21.9 µM (active). In addition, the activity change, positive = activation in assay [3] is -49.3%.
Consider `c1ccc(-c2ccccn2)nc1`, for which the Potency entry in assay [1], in assay [4], in assay [5], in assay [6] and in assay [7] was “inactive” throughout. Also, the activity change, positive = activation in assay [3] was -20.5%.
With `C[C@@H]1C[C@H]2[C@@H]3CCC4=CC(=O)C=C[C@]4(C)[C@@]3(F)[C@@H](O)C[C@]2(C)[C@@]1(O)C(=O)COC(=O)c1ccncc1`, the Potency entry in assay [10], in [8], in assay [4], in assay [5], in [6] and in assay [7] was “inactive” each time.
For the molecule `COc1ccc(S(=O)(=O)N2C(=O)[C@@](c3ccccc3OC)(N3C[C@H](O)C[C@H]3C(=O)N(C)C)c3cc(Cl)ccc32)c(OC)c1`, the Potency in assay [5] was 49 µM (active). In assay [6], the Potency entry is “inactive”.
Turning to `NCc1ccccc1Sc1ccccc1CO`, the Potency result in [1], in assay [4], in assay [5], in assay [6] and in assay [7] was “inactive” each time.
`CN(C)CCOC(c1ccccc1)c1ccc(Br)cc1` (centres undefined): the Potency result in assay [10], in assay [8], in assay [2], in assay [9], in [4] and in assay [6] was “inactive” throughout. Further, the Potency result in assay [7] was “inactive”. In addition, the activity change, positive = activation in [3] was -2.31% [at 42.5 µM].
In the case of `CCCCC(=O)OCC(=O)[C@H]1[C@H](C)C[C@H]2[C@@H]3C[C@H](F)C4=CC(=O)C=C[C@]4(C)[C@@]3(F)[C@@H](O)C[C@@]21C`, the Potency entry in assay [8], in assay [2], in assay [4], in assay [5], in assay [6] and in assay [7] was “inactive” in each case.
As to `COc1cc(C(=O)OCCCN2CCCN(CCCOC(=O)c3cc(OC)c(OC)c(OC)c3)CC2)cc(OC)c1OC`, the Potency result in [10], in [2], in [9], in assay [4], in assay [6] and in assay [7] was “inactive” each time. For the same molecule, in assay [3], the activity change, positive = activation was -15% [at 42.5 µM]. The Potency in [5] was 9.52 µM (active).
Take `CN(C)CCN(Cc1ccccc1)c1ccccn1`: the Potency result in assay [10], in assay [2], in assay [4], in [5], in [6] and in assay [7] was “inactive” each time.
Consider `C[C@H](CCC(=O)O)[C@H]1CC[C@H]2[C@@H]3CC[C@@H]4C[C@H](O)CC[C@]4(C)[C@H]3C[C@H](O)[C@]12C`, for which the Potency result in [4], in [6] and in assay [7] was “inactive” in each case.
`COc1ccnc(CS(=O)c2nc3ccc(OC(F)F)cc3[nH]2)c1OC` (centres undefined): the Potency result in assay [1], in assay [4], in assay [5], in [6] and in assay [7] was “inactive” each time.
`C=CC(=O)OCCOCCOCCOCCOC(=O)C=C`: the Potency in assay [10] is 50.8 µM (active) and 50 µM (active); in assay [4], 43.2 µM (active); in assay [5] it was 34.8 µM (active) and 24.3 µM (active). Moreover, in [6], the Potency entry was “inactive”.
Turning to `CCC(CC)Nc1ccc(C)c(C)c1`, the Potency result in [10], in assay [2], in assay [4], in [5], in assay [6] and in assay [7] was “inactive” each time.
With `CCCCCCCCCCCCN1CCCCCC1=O`, the Potency result in [10], in assay [4], in assay [6] and in assay [7] was “inactive” in each case. Besides, the activity change, positive = activation in [3] is -23.3%.

The values are drawn from PubChem BioAssay (Tox21).
